The list is not random: actives were taken first. Their share in the collection is about 0.86%.
TLR9-MyD88 inh = TLR9-MyD88 interaction inhibition; inhibition, % at 4.98 µM; AID 504734; actives 0.21% (n = 340,000); CHO BLA complementation TLR9-MyD88, CCF4 FRET ratio; Q9NR96+Q99836;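 active means inhibition above the mean over all tested compounds plus 3 SD, cut at about 21% in these data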;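 further: 0% = DMSO only wells and 100% = clavulanate BLA inhibitor control wells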
TLR4-MyD88 BLA = blocks binding of human TLR4 to MyD88; HeLa CL3-4 TLR4/MyD88 BLA complementation, FRET ratio; inhibition, % at 8.4 µM; actives 0.18% (n = 200,000); AID 861; in the data active means inhibition above about 25%;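 further: 0% = vehicle and 100% = reference inhibitor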
NOD2-RIPK2 inh = NOD2-RIPK2 protein interaction inhibition; inhibition, % at 4.98 µM; O43353; actives 0.38% (n = 360,000); AID 624267; CHO BLA complementation NOD2-RIPK2, CCF4 ratio; in the data active means inhibition above about 21%;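 further: 0% = vehicle only and 100% = reference blocker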
Target sequence (O43353 whole entry, looked up): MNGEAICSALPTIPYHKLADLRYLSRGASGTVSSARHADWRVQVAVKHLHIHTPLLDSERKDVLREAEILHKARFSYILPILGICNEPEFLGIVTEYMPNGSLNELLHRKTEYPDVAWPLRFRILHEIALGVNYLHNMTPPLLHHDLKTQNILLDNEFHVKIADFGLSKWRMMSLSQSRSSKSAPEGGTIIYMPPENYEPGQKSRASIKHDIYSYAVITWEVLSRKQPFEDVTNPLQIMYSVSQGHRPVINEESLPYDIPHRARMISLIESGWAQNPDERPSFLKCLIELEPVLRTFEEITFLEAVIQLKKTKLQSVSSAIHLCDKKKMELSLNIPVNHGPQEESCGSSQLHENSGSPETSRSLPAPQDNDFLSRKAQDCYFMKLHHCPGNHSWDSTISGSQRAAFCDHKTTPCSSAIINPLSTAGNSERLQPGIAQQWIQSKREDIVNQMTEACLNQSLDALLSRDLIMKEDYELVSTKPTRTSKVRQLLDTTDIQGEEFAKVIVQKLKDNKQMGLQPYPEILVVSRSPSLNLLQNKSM
IDE act = boosts human insulin-degrading enzyme activity in HEK cells. P14735. FAbeta-B cleavage, fluorescence polarization; 0% vehicle, 100% cell-free pure enzyme wells. activation, % at 5.96 µM. actives 0.073% (n = 340,000);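 active means activation above the mean of all tested compounds plus 3 SD, set per screening campaign, cut at about 17% in these data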
IDE cell inh = cellular human IDE inhibition | P14735 | HEK cells, FAbetaB cleavage, fluorescence polarization | inhibition, % at 5.59 µM | actives 0.41% (n = 320,000) | AID 434962;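 active means percent inhibition above the average of all tested compounds plus 3 SD, set per screening campaign, cut at about 16% in these data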;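 further: IDE supplied by intact live HEK cells; FP after avidin binding of uncleaved biotin substrate so inhibition keeps polarization high; 0% = DMSO wells and 100% = 60 µM reference IDE inhibitor Ii1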
Numbers without * were called inactive.

Results for O=C(NCCCN1CCCC1=O)c1cccc(S(=O)(=O)N2CCCCC2)c1 ?
TLR9-MyD88 inh: -2; NOD2-RIPK2 inh: -4; IDE act: -1; IDE cell inh: -1

What do the screens show for `Cc1ccc(S(=O)(=O)N2C(=O)C(c3ccccc3)SC2=Nc2ccccc2)cc1` (stereo not drawn)?
TLR9-MyD88 inh: 5; TLR4-MyD88 BLA: -4; NOD2-RIPK2 inh: -6; IDE act: -2; IDE cell inh: 2

What do the screens show for `CC1(C)C(/C=C/C=C/C=C/C=C2\N(CCCCS(=O)(=O)O)c3ccc4ccccc4c3C2(C)C)=[N+](CCCCS(=O)(=O)[O-])c2ccc3ccccc3c21`?
TLR9-MyD88 inh: 13; NOD2-RIPK2 inh: 1; IDE act: -9; IDE cell inh: 21*

Results for O=C(Nc1ccc(-c2nnc3n2CCCCC3)cc1)c1cc2ccccc2o1 ?
TLR9-MyD88 inh: 4; TLR4-MyD88 BLA: -8; NOD2-RIPK2 inh: -4; IDE act: -17; IDE cell inh: 9

What do the screens show for `COc1cc(/C=C2/SC(=Nc3ccc(O)cc3)NC2=O)cc(OC)c1O`?
TLR9-MyD88 inh: -2; TLR4-MyD88 BLA: 3; NOD2-RIPK2 inh: -1; IDE act: -113; IDE cell inh: 58*

What do the screens show for `Clc1ccc(/C=N/Nc2nc(Cl)nc3ccccc23)cc1`?
TLR9-MyD88 inh: -5; TLR4-MyD88 BLA: 4; NOD2-RIPK2 inh: -2; IDE act: 1; IDE cell inh: -3

How did Cc1ccc(NC(=S)Nc2cccc(S(=O)(=O)Nc3c(C)n(C)n(-c4ccccc4)c3=O)c2)cc1 do in these assays?
TLR9-MyD88 inh: 3; TLR4-MyD88 BLA: 6; NOD2-RIPK2 inh: -2; IDE act: 2; IDE cell inh: 1

How did COC(=O)C1=C(C)N(Cc2ccccc2)C(=NCc2ccccc2)N[C@H]1c1cccc(C(F)(F)F)c1 do in these assays?
TLR9-MyD88 inh: -1; NOD2-RIPK2 inh: 14; IDE act: 22*; IDE cell inh: 6

How did CCN1/C(=C\C(C)=O)Sc2ccc(OC)cc21 do in these assays?
TLR9-MyD88 inh: -3; TLR4-MyD88 BLA: 11; NOD2-RIPK2 inh: -15; IDE act: 3; IDE cell inh: 1

Results for Cn1c2c(c(=O)n3ncnc13)CCCC2 ?
TLR9-MyD88 inh: -1; NOD2-RIPK2 inh: -5; IDE act: 2; IDE cell inh: 17*

What do the screens show for `Cc1ccc2nc(N(CCCN(C)C)C(=O)COc3ccc(Cl)cc3)sc2c1`?
TLR9-MyD88 inh: 5; TLR4-MyD88 BLA: 0; NOD2-RIPK2 inh: 15; IDE act: 22*; IDE cell inh: 0

What do the screens show for `COc1ccc(Cn2c(SCc3cc(C)ccc3C)nc3cc(OC)c(OC)cc3c2=N)cc1`?
TLR9-MyD88 inh: 4; TLR4-MyD88 BLA: 4; NOD2-RIPK2 inh: 4; IDE act: 27*; IDE cell inh: 1

What do the screens show for `O=C(O)c1ccc(N/N=C/c2ccc(-c3cccc(Cl)c3)o2)cc1`?
TLR9-MyD88 inh: -6; NOD2-RIPK2 inh: 6; IDE act: 1; IDE cell inh: 6

How did COc1ccc(-c2nn(-c3ccccc3)cc2C(=O)N/N=C/c2ccc([N+](=O)[O-])o2)cc1 do in these assays?
TLR9-MyD88 inh: 1; TLR4-MyD88 BLA: -8; NOD2-RIPK2 inh: 1; IDE act: 2; IDE cell inh: -4

What do the screens show for `CN(CC(=O)Nc1cccc(F)c1)C(=O)c1ccc(-n2cncn2)c([N+](=O)[O-])c1`?
TLR9-MyD88 inh: -1; NOD2-RIPK2 inh: 2; IDE act: 2; IDE cell inh: 5

What do the screens show for `C#CCOCCOCCOCCNc1nc(N2CCN(C(=O)CCCCCCCCCCNC(=O)[C@H]([C@@H](C)CC)n3cc(CCCCCN)nn3)CC2)nc(N2CCN(C(=O)CCCCCCCCCCNC(=O)[C@H](CO)n3cc(CCCCCN)nn3)CC2)n1`?
TLR9-MyD88 inh: 15; NOD2-RIPK2 inh: 13; IDE act: 37*; IDE cell inh: 9

What do the screens show for `Cc1cccc2sc(N(CCCN(C)C)C(=O)COc3ccc(Cl)cc3)nc12`?
TLR9-MyD88 inh: -3; TLR4-MyD88 BLA: 2; NOD2-RIPK2 inh: 0; IDE act: 16; IDE cell inh: 6

Results for O=C(CCc1ccccc1)NCc1ccccn1 ?
TLR9-MyD88 inh: 5; TLR4-MyD88 BLA: 15; NOD2-RIPK2 inh: -18; IDE act: -3; IDE cell inh: -3

Results for COc1ccc(/C=C2\Oc3cc(OCC(=O)N4CCC(C(=O)O)CC4)ccc3C2=O)c(OC)c1 ?
TLR9-MyD88 inh: 9; NOD2-RIPK2 inh: -8; IDE act: 29*; IDE cell inh: -15

Results for Brc1ccc(CSc2nccn2-c2ccccc2)cc1 ?
TLR9-MyD88 inh: 10; TLR4-MyD88 BLA: -3; NOD2-RIPK2 inh: 22*; IDE act: 2; IDE cell inh: 1

How did O=C1c2ccccc2C(=O)N1c1ccccc1 do in these assays?
TLR9-MyD88 inh: 11; NOD2-RIPK2 inh: -3; IDE act: 4

Results for CC(C)c1ccc(/C=C/C(=O)Nc2nc3ccc([N+](=O)[O-])cc3s2)cc1 ?
TLR9-MyD88 inh: -4; TLR4-MyD88 BLA: 9; NOD2-RIPK2 inh: -4; IDE act: 2; IDE cell inh: -3

How did O=C(CCc1ccccc1)Nc1ccc2c(c1)OCO2 do in these assays?
TLR9-MyD88 inh: -7; NOD2-RIPK2 inh: 0; IDE act: 1; IDE cell inh: 5

Results for Cc1cc(C)c2sc(N(CCCN(C)C)C(=O)COc3ccc(Cl)cc3)nc2c1 ?
TLR9-MyD88 inh: 5; TLR4-MyD88 BLA: 0; NOD2-RIPK2 inh: 18; IDE act: 27*; IDE cell inh: 3

Results for CCc1nnc(NC(=O)CSc2nnc(-c3c[nH]c4ccccc34)n2CC)s1 ?
TLR9-MyD88 inh: -11; TLR4-MyD88 BLA: 4; NOD2-RIPK2 inh: -9; IDE act: 4; IDE cell inh: 2

Results for COCC(=O)N/N=C(\C)CC(=O)Nc1ccccc1C(N)=O ?
TLR9-MyD88 inh: 6; TLR4-MyD88 BLA: 5; NOD2-RIPK2 inh: 23*; IDE act: 3; IDE cell inh: 3

Results for CN(C)c1ccc(/C=C2\C(=N)N3N=C(CC(=O)N4CCCC4)SC3=NC2=O)cc1Br ?
TLR9-MyD88 inh: 2; NOD2-RIPK2 inh: -4; IDE act: 4; IDE cell inh: -3

Results for CC(C)CCn1nnnc1CN1CCN(c2ccccc2)CC1 ?
TLR9-MyD88 inh: 0; TLR4-MyD88 BLA: 8; NOD2-RIPK2 inh: 2; IDE act: 18*; IDE cell inh: 1

What do the screens show for `O=C(CCN1C(=O)C2CCCCC2C1=O)Nc1nc2c(F)cc(F)cc2s1` (stereo not drawn)?
TLR9-MyD88 inh: 3; NOD2-RIPK2 inh: -6; IDE act: 1; IDE cell inh: -1

How did C#CCOCCOCCOCCNc1nc(N2CCN(C(=O)CCCCCCCCCCNC(=O)Cn3cc(CCCCCN)nn3)CC2)nc(N2CCN(C(=O)CCCCCCCCCCNC(=O)[C@H]([C@@H](C)CC)n3cc(CCCCN=C(N)N)nn3)CC2)n1 do in these assays?
TLR9-MyD88 inh: 40*; NOD2-RIPK2 inh: 35*; IDE act: 42*; IDE cell inh: 4

How did CCCCn1c2nc3ccccc3nc2c2c(=O)n(-c3ccccc3)cnc21 do in these assays?
TLR9-MyD88 inh: -2; TLR4-MyD88 BLA: 1; NOD2-RIPK2 inh: -13; IDE act: 5; IDE cell inh: -8

How did COc1ccc(S(=O)(=O)N(C(C)=O)c2ccc3oc(=O)sc3c2)cc1 do in these assays?
TLR9-MyD88 inh: -9; TLR4-MyD88 BLA: -8; NOD2-RIPK2 inh: -4; IDE act: -19; IDE cell inh: 25*
